# Results published in the supplement of paper PMC8728848.
# The entries come from a sample that favours the strongest signals as a whole.
# Legend:
# Assay in all cases: glycan array binding signal (z-score within array); higher = stronger binding
# Details in all cases: glycan notation: IUPAC condensed, linker removed
# [1] = molecular target: Fuc(a1-2)Gal(b1-3)GalNAc(a1-3)[Fuc(a1-2)]Gal(b1-4)GlcNAc
# How it was run: (§1)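 Columns mapping to the same glycan were averaged after glycan names were converted to IUPAC-condensed notation. The data come from 3228 arrays in the Consortium for Functional Glycomics database, limited to those with an available protein sequence. Binding is reported as a within-array Z-score averaged across arrays of one protein sequence and across linkers.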
# [2] = molecular target: Fuc(a1-2)Gal(b1-3)GlcNAc(b1-3)[Gal(b1-4)GlcNAc(b1-6)]Gal(b1-4)Glc
# How it was run: as §1
# [3] = molecular target: Fuc(a1-2)Gal(b1-4)GlcNAc(b1-2)[Fuc(a1-2)Gal(b1-4)GlcNAc(b1-4)]Man(a1-3)[Fuc(a1-2)Gal(b1-4)GlcNAc(b1-2)Man(a1-6)]Man(b1-4)GlcNAc(b1-4)GlcNAc
# How it was run: as §1
# [4] = molecular target: Fuc(a1-2)Gal(b1-4)GlcNAc(b1-3)GalNAc
# How it was run: as §1
# [5] = molecular target: Fuc(a1-2)Gal(b1-4)[Fuc(a1-3)]GlcNAc(b1-3)GalNAc
# How it was run: as §1
# [6] = molecular target: Fuc(a1-2)[GalNAc(a1-3)]Gal
# How it was run: as §1
# [7] = molecular target: Fuc(a1-2)[GalNAc(a1-3)]Gal(b1-3)GlcNAc
# How it was run: as §1
# [8] = molecular target: Fuc(a1-2)[GalNAc(a1-3)]Gal(b1-3)GlcNAc(b1-6)GalNAc
# How it was run: as §1
# [9] = molecular target: Fuc(a1-2)[GalNAc(a1-3)]Gal(b1-4)GlcNAc
# How it was run: as §1
# [10] = molecular target: Fuc(a1-3)[Gal3S(b1-4)]GlcNAc
# How it was run: as §1
# [11] = molecular target: Gal(a1-3)Gal(b1-4)GlcNAc(b1-3)GalNAc
# How it was run: as §1
# [12] = molecular target: Gal(b1-3)GlcNAc(b1-3)Gal(b1-4)Glc
# How it was run: as §1
# Gal(b1-4)GlcNAc(b1-2)Man = molecular target: Gal(b1-4)GlcNAc(b1-2)Man
# How it was run: as §1
# [13] = molecular target: Gal(b1-4)GlcNAc(b1-3)Gal(b1-3)GlcNAc
# How it was run: as §1
# [14] = molecular target: Gal(b1-4)GlcNAc(b1-3)Gal(b1-4)GlcNAc(b1-3)Gal(b1-4)GlcNAc(b1-2)Man(a1-3)[Gal(b1-4)GlcNAc(b1-3)Gal(b1-4)GlcNAc(b1-3)Gal(b1-4)GlcNAc(b1-2)Man(a1-6)]Man(b1-4)GlcNAc(b1-4)[Fuc(a1-6)]GlcNAc
# How it was run: as §1
# [15] = molecular target: Gal(b1-4)GlcNAc(b1-3)Gal(b1-4)GlcNAc(b1-3)Gal(b1-4)GlcNAc(b1-3)Gal(b1-4)GlcNAc(b1-3)Gal(b1-4)GlcNAc(b1-2)Man(a1-3)[Gal(b1-4)GlcNAc(b1-3)Gal(b1-4)GlcNAc(b1-3)Gal(b1-4)GlcNAc(b1-3)Gal(b1-4)GlcNAc(b1-3)Gal(b1-4)GlcNAc(b1-2)Man(a1-6)]Man(b1-4)GlcNAc(b1-4)[Fuc(a1-6)]GlcNAc
# How it was run: as §1
# [16] = molecular target: Gal(b1-4)GlcNAc(b1-3)Gal(b1-4)GlcNAc(b1-3)Gal(b1-4)GlcNAc(b1-3)Gal(b1-4)GlcNAc(b1-3)Gal(b1-4)GlcNAc(b1-2)[Gal(b1-4)GlcNAc(b1-3)Gal(b1-4)GlcNAc(b1-3)Gal(b1-4)GlcNAc(b1-3)Gal(b1-4)GlcNAc(b1-3)Gal(b1-4)GlcNAc(b1-6)]Man(a1-6)[Gal(b1-4)GlcNAc(b1-3)Gal(b1-4)GlcNAc(b1-3)Gal(b1-4)GlcNAc(b1-3)Gal(b1-4)GlcNAc(b1-3)Gal(b1-4)GlcNAc(b1-2)Man(a1-3)]Man(b1-4)GlcNAc(b1-4)[Fuc(a1-6)]GlcNAc
# How it was run: as §1
# [17] = molecular target: Gal(b1-4)GlcNAc(b1-3)GalNAc
# How it was run: as §1
# [18] = molecular target: Gal(b1-4)GlcNAc(b1-6)[Gal(b1-3)]GalNAc
# How it was run: as §1
# [19] = molecular target: Gal3S(b1-3)[Fuc(a1-4)]GlcNAc
# How it was run: as §1
# Gal3S(b1-4)Glc6S = molecular target: Gal3S(b1-4)Glc6S
# How it was run: as §1
# Gal3S(b1-4)GlcNAc = molecular target: Gal3S(b1-4)GlcNAc
# How it was run: as §1
# [20] = molecular target: Gal3S(b1-4)[Fuc(a1-3)]Glc6S
# How it was run: as §1
# Gal6S(b1-4)GlcNAc6S = molecular target: Gal6S(b1-4)GlcNAc6S
# How it was run: as §1
# [21] = molecular target: GalNAc(b1-3)Gal(a1-6)Gal(b1-4)Glc
# How it was run: as §1
# GalNAc4S6S(b1-4)GlcNAc = molecular target: GalNAc4S6S(b1-4)GlcNAc
# How it was run: as §1
# Glc(b1-4)Glc = molecular target: Glc(b1-4)Glc
# How it was run: as §1
# GlcA(b1-3)Gal = molecular target: GlcA(b1-3)Gal
# How it was run: as §1
# GlcA(b1-6)Gal = molecular target: GlcA(b1-6)Gal
# How it was run: as §1
# [22] = molecular target: GlcNAc(b1-2)Man(a1-3)[GlcNAc(b1-4)][GlcNAc(b1-2)Man(a1-6)]Man(b1-4)GlcNAc(b1-4)[Fuc(a1-6)]GlcNAc
# How it was run: as §1
binder,measurement,setting,value
"SspB C123 (Streptococcus gordonii), Q54186 (protein) MAHFHYSSLLAQPQINKEIKNEDGVDIDRTLVAKQSIGKFELKTEALTAGRPKTTSFVLVDPLPTGYKFDLDATKAASTGFDTTYDEASHTVTFKATDETLATYNADLTKPVETLHPTVVGRVLNDGATYTNNFTLTVNDAYGIKSNVVRVTTPGKPNDPDNPNNNYIKPTKVNKNKEGLNIDGKEVLAGSTNYYELTWDLDQYKGDKSSKEAIQNGFYYVDDYPEEALDVRPDLVKVADEKGNQVSGVSVQQYDSLEAAPKKVQDLLKKANITVKGAFQLFSADNPEEFYKQYVSTGTSLVITDPMTVKSEFGKTGGKYENKAYQIDFGNGYATEVVVNNVPKITPKKDVTVSLDPTSENLDGQTVQLYQTFNYRLIGGFIPQNHSEELEDYSFVDDYDQAGDQYTGNYKTFSSLNLTMKDGSVIKAGTDLTSQTTAETDATNGIVTVRFKEDFLQKISLDSPFQAETYLQMRRIAIGTFENTYVNTVNKVAYASAAALEHHHHHH",glycan array binding signal (z-score),[1],-1.8
same,glycan array binding signal (z-score),[2],-0.17
same,glycan array binding signal (z-score),[3],2.68
same,glycan array binding signal (z-score),[4],-0.78
same,glycan array binding signal (z-score),[5],3.99
same,glycan array binding signal (z-score),[6],-0.539
same,glycan array binding signal (z-score),[7],0.229
same,glycan array binding signal (z-score),[8],-0.099
same,glycan array binding signal (z-score),[9],-0.406
same,glycan array binding signal (z-score),[10],0.073
same,glycan array binding signal (z-score),[11],-0.133
same,glycan array binding signal (z-score),[12],0.516
same,glycan array binding signal (z-score),Gal(b1-4)GlcNAc(b1-2)Man,-0.183
same,glycan array binding signal (z-score),[13],1.37
same,glycan array binding signal (z-score),[14],1.26
same,glycan array binding signal (z-score),[15],0.993
same,glycan array binding signal (z-score),[16],2.74
same,glycan array binding signal (z-score),[17],0.085
same,glycan array binding signal (z-score),[18],0.155
same,glycan array binding signal (z-score),[19],0.284
same,glycan array binding signal (z-score),Gal3S(b1-4)Glc6S,0.314
same,glycan array binding signal (z-score),Gal3S(b1-4)GlcNAc,0.468
same,glycan array binding signal (z-score),[20],5.71
same,glycan array binding signal (z-score),Gal6S(b1-4)GlcNAc6S,1.05
same,glycan array binding signal (z-score),[21],-0.455
same,glycan array binding signal (z-score),GalNAc4S6S(b1-4)GlcNAc,-0.886
same,glycan array binding signal (z-score),Glc(b1-4)Glc,-0.604
same,glycan array binding signal (z-score),GlcA(b1-3)Gal,-1.48
same,glycan array binding signal (z-score),GlcA(b1-6)Gal,3.52
same,glycan array binding signal (z-score),[22],-0.492
